Shown are actives, neighbours in structure and some others; about 3.6% of the full set was active somewhere.
Peg3 prom inh: Peg3 promoter-driven luciferase inhibitors, primary screen, cell-based, HeLa, luciferase luminescence; HeLa PEG-Prom luciferase reporter, overnight; inhibition, % at 20 µM; hit rate 1.7% among 360,000; AID 588405, 2011;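 active = inhibition of at least 50% at 20 µM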
KKLEB cytotox: cytotoxicity in KKLEB CF airway cells, primary screen, cytotoxicity control for CF NF-kB inhibitor project, cell-based, uHTS, fluorescence assay plates. activity change (cytotoxicity), % at 5 µM. KKLEB CF airway cells viability, ATPlite luminescence, overnight; active compounds read low; cells stimulated with P. aeruginosa culture filtrate. hit rate 0.36% among 360,000;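 active = corrected activity change at or below -50% at 5 µM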
HSP90 inh: HSP90 inhibitors, primary screen, cell lysate, luminescence; Heat shock protein HSP 90 (rabbit reticulocyte lysate; luciferase refolding); Rabbit reticulocyte lysate, luciferase refolding luminescence, 3 h; inhibition, % at 5.6 µM; hit rate 0.91% among 290,000;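 active = inhibition above the screen-wide mean plus 3 SD, computed separately per campaign, cut at about 16% in these data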;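 note: 0% = DMSO wells and 100% = 60 µM geldanamycin wells; inhibitors lower the luminescence because luciferase stays unfolded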
Mdm2-MdmX inh: inhibitors of human Mdm2-MdmX association, primary screen, cell-based, luminescence, split luciferase, SaOS-2, uHTS; Protein Mdm4 (Homo sapiens) + E3 ubiquitin-protein ligase Mdm2 (Homo sapiens), …; SaOS-2 split-luciferase Mdm2/MdmX complementation; hit rate 3% among 330,000; inhibition, % at 8 µM;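 active = inhibition of at least 50% at 8 µM in the primary screen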
CF NFkB block: inhibitors of PAF-induced NF-kB signaling, primary screen, cell-based, GFP fluorescence, uHTS. KKLEB NF-kB-GFP reporter, GFP fluorescence overnight. inhibition, % at 5 µM. hit rate 0.86% among 360,000;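 active = at least 50% inhibition at 5 µM, scaled per plate between neutral and stimulator controls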;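 note: PAF is a Pseudomonas aeruginosa culture filtrate used as stimulus; plate controls were PAF-stimulated DMSO wells for no effect and unstimulated DMSO wells for full effect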
LGR2 inh: inhibitors of bursicon-induced LGR2 CRE-luciferase signal, primary screen, cell-based, HEK293, CRE-luciferase reporter, bursicon stimulation | Drosophila bursicon receptor LGR2 (rickets) | bursicon-stimulated, 4 h | inhibition, % at 9.99 µM | hit rate 0.35% among 380,000 | AID 720647, 2013;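 active = drop in luminescence signal, shown as inhibition above about 50% in the replicate tests, limit read from the data, passing the limit was not always enough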;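 note: agonist challenge used bursicon conditioned medium at about half maximal strength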
Mdm2-MdmX conf: Mdm2-MdmX complex disruptors, retested hits, confirmation, luminescence, single concentration. inhibition, % at 8 µM. AID 489028, 2010. hit rate 55% among 10,000. Mdm2-MdmX binding, luminescent assay. shares compounds with Mdm2-MdmX inh; in the data active = inhibition above about 40%
FLuc counter: full-length luciferase signal inhibition, confirmation, counter-screen for Mdm2/MdmX interaction inhibitor project, cell-based, single concentration, SaOS-2; shares compounds with Mdm2-MdmX inh; SaOS-2 full-length luciferase counterscreen, luminescence; inhibition, % at 8 µM; hit rate 77% among 6,200; AID 504607, 2011;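 active = mean inhibition at 8 µM reaching about 37%, which flags the compound as non-specific, limit read from the data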;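 note: p53-null SaOS-2 cells with luciferase driven by a doxycycline-inducible promoter; compound on cells about two nights before reading with doxycycline added after day one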
* = called active by the depositor; / = not tested or not shown.

SMILES | Peg3 prom inh | KKLEB cytotox | HSP90 inh | Mdm2-MdmX inh | CF NFkB block | LGR2 inh | Mdm2-MdmX conf | FLuc counter
COc1ccc(C(=O)Nc2cccc(/C(C)=N/NC(=O)c3ccc([N+](=O)[O-])c(C)c3)c2)cc1OC | 44.9 | -1.5 | 0.2 | 55.6* | 44.3 | / | -25.3 | /
CCCCN(CC)C(=O)c1cc2c(=O)[nH]c3ccc(C)cc3c2s1 | 16.6 | -3.3 | -0.6 | 41.9 | 14.6 | -7.2 | / | /
O=C(COc1ccc(Cl)cc1)Nc1ccccc1C(=O)NCc1ccco1 | 12.7 | -32.5 | -2.6 | 72.6* | 29.7 | 3.7 | -19.0 | /
N#C/C(=C/c1cn(-c2ccccc2)nc1-c1cccc(OCc2ccc(F)cc2)c1)C(=O)NCCCn1ccnc1 | 5.2 | -8.6 | 7.2 | 51.7* | 8.3 | 9.6 | 29.6 | /
CC1(C(=O)N2CCN(c3ccccc3)CC2)CC1(Cl)Cl (stereo not drawn) | -5.6 | -16.4 | -1.9 | -7.3 | 23.3 | -2.2 | / | /
Cn1cc(CN2CCC(C(=O)Nc3cccc(-c4cccc(F)c4)c3)CC2)cn1 | 32.3 | -14.9 | -5.1 | 27.0 | 15.5 | -5.0 | / | /
COc1ccc(-c2ccc([C@@H]3[C@@H](CO)N4C(=O)CN(Cc5ccc(F)cc5)C[C@H]34)cc2)cc1 | / | / | / | / | / | -16.5 | / | /
CC=Cc1ccc2n(c1=O)C[C@@H]1[C@@H](CO)[C@H](C(=O)NCC)N(Cc3ccccc3Cl)[C@H]21 (mixture of isomers) | / | / | / | / | / | 9.9 | / | /
CC(=O)N(c1ccccc1Cl)S(=O)(=O)c1ccc(Cl)cc1 | 13.9 | -6.7 | 2.1 | -7.1 | 26.5 | -13.8 | / | /
O/N=C/c1ccc(-c2cc(Cl)ccc2Cl)o1 | -18.6 | -22.8 | 1.9 | 57.1* | 49.3 | / | 41.6* | 52.9*
COc1ccc(-c2nn(-c3ccccc3)cc2C(=O)N2c3ccc(C)cc3C3CN(C)CCC32)cc1 (stereo not drawn) | 12.2 | -7.6 | 4.9 | 53.9* | 20.7 | -5.1 | 35.5 | 73.8*
Cc1cc(N)n2ncc(-c3ccc(Cl)cc3)c2n1 | -192.5 | -8.0 | -4.0 | -2.0 | 5.8 | / | / | /
CN1[C@@H]2Cn3c(ccc(-c4ccc(F)cc4)c3=O)[C@H]1[C@@H](C(=O)NC1CCCCC1)[C@@H]2CO | / | / | / | / | / | 7.1 | / | /
Cc1ccccc1NC(=O)c1cccc(NC(=O)c2ccco2)c1 | -5.9 | -16.3 | 0.5 | 9.7 | 22.7 | -7.0 | / | /
CCCN(C)C[C@H]1OCCCC[C@H](C)Oc2ccc(NS(=O)(=O)c3c(C)noc3C)cc2C(=O)N([C@@H](C)CO)C[C@@H]1C | / | / | / | / | / | -0.2 | / | /
S=C(NCCCN1CCOCC1)N1CCN(c2nc(-c3ccc(Cl)cc3)cs2)CC1 | 75.5* | -11.8 | -3.0 | 61.5* | 26.6 | 23.9 | 11.2 | /
O=C(O)c1ccccc1C(=O)Nc1nc(-c2ccc3ccccc3c2)cs1 | -163.8 | -3.1 | -1.7 | -10.3 | 22.1 | -69.1 | / | /
C[C@H](CO)N1C[C@H](C)[C@@H](CN(C)Cc2ccccc2)Oc2ncc(Br)cc2C1=O | / | / | / | / | / | 12.3 | / | /
O=c1[nH]c(CCl)nc2cc(-c3ccc(F)cc3)sc12 | -48.5 | -23.2 | 15.5 | 94.3* | 27.2 | 19.9 | 14.0 | /
C[C@H]1CN([C@@H](C)CO)C(=O)c2cccc(NS(C)(=O)=O)c2O[C@H]1CN(C)C(=O)Nc1ccccc1 | / | / | / | / | / | 1.5 | / | /
Cc1[nH]nc2c1C(c1cc(Br)cs1)C(C#N)=C(N)O2 (stereo not drawn) | 20.5 | -14.5 | -3.1 | 70.0* | 59.7* | 14.4 | 29.8 | /
COc1cc2c(ccc3cc(OC)c(OC)c(O)c32)cc1O | 2.5 | -24.7 | / | 73.6* | 39.8 | / | 38.0 | 31.4
COCCNC(=O)C[C@@H]1CC[C@H]2[C@@H](COC[C@H](O)CN2Cc2cccc(-c3ccncc3)c2)O1 | / | / | / | / | / | 1.8 | / | /
CC(NC(=O)CN(c1cccc(C(F)(F)F)c1)S(=O)(=O)c1ccc(Cl)c([N+](=O)[O-])c1)c1ccccc1 (stereo not drawn) | 104.0* | 12.9 | -3.4 | 82.3* | -9.6 | 7.1 | 55.2* | 35.1
CC[C@]12c3[nH]c4ccc(Cl)cc4c3CCN1C(=O)[C@@H](CC(=O)NCC13CC4CC(CC(C4)C1)C3)C[C@@H]2C(=O)N1CCN(C(=O)C2CC2)CC1 | 55.5* | -2.1 | / | 62.3* | 13.0 | 43.9 | 52.3* | 52.6*
SMILES | Peg3 prom inh | KKLEB cytotox | HSP90 inh | Mdm2-MdmX inh | CF NFkB block | LGR2 inh | Mdm2-MdmX conf | FLuc counter
Cc1ccccc1C(=O)Nc1cccc(NC(=O)Cn2cnc3c(=O)n(C)c(=O)n(C)c32)c1 | 21.3 | -5.5 | 2.6 | 51.4* | 5.2 | -9.4 | 34.0 | /
Cc1ccc(Sc2ccc(NC(=O)CCl)cc2)cc1C | 48.8 | 0.5 | 3.6 | 81.3* | -23.0 | -23.1 | 27.7 | /
COc1cccc(-c2nc(N3CC(C)CC(C)C3)c3ccccc3n2)c1O (stereo not drawn) | 11.3 | 6.1 | 2.3 | 60.8* | -4.7 | -10.3 | 13.9 | /
Cc1oc(-c2ccc(Cl)cc2)nc1CN1CCC(C(=O)N2CCc3ccccc3C2)CC1 | 79.4* | -3.3 | -2.3 | 51.6* | 28.5 | / | 37.2 | 58.5*
Cc1ccc(NC(=O)c2sc(Cl)nc2-c2ccccc2)cc1 | -6.0 | -9.0 | -2.3 | 5.9 | 9.9 | / | / | /
CC(=O)NC1=NN(C(C)=O)C(C)(c2ccccc2)S1 (stereo not drawn) | 39.8 | -11.1 | -3.1 | 60.0* | 2.1 | 14.8 | 53.1* | 52.7*
O=C(C[C@H]1CC[C@H]2[C@@H](COC[C@H](O)CN2C(=O)c2ccncc2)O1)NC1CCC1 | / | / | / | / | / | 3.9 | / | /
CCN(c1ccccc1)S(=O)(=O)c1ccc(Cl)c(NC(=O)CN2CCCCCC2)c1 | 30.7 | -11.5 | -3.1 | 68.8* | 28.7 | 27.9 | 22.8 | /
COc1ccc(NC(=O)COc2cc(C)cc(C)c2)cc1S(=O)(=O)N1CCCCC1 | -8.5 | -5.5 | / | 61.7* | 11.2 | 10.4 | 74.6* | 51.3*

Bioassay records: PubChem BioAssay, several laboratories
